Experiment [1] addresses Peroxisome proliferator-activated receptor delta (Homo sapiens) (UniProt Q03181). Kind of experiment: qHTS assay to identify small molecule agonists of the peroxisome proliferator-activated receptor delta (PPARd) signaling pathway (AID 743212; calls by dose curve). A digest of the protocol:
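Read-out: beta-lactamase FRET fluorescence after 2 h room-temperature incubation with LiveBLAzer B/G substrate. Cells were HEK293H carrying a UAS-bla reporter for PPARd, treated at 37 C with DMSO-dissolved compounds.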

A short description of experiment [2]: qHTS assay to identify small molecule antagonists of the peroxisome proliferator-activated receptor delta (PPARd) signaling pathway - cell viability counter screen (AID 743213). Also: nearly all actives have a fitted effect of over 50% in size. Also: potency is read from the fitted curve at half-maximal effect. A digest of the protocol: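 Luminescence from CellTiter-Glo, added after the bla read and incubated 30 min at room temperature, gives viability of HEK293H PPARd-bla cells exposed to compounds for 17 h at 37 C with 300 nM L165041.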

For experiment [3], the target named is Peroxisome proliferator-activated receptor delta (Homo sapiens) (UniProt Q03181). Kind of experiment: qHTS assay to identify small molecule antagonists of the peroxisome proliferator-activated receptor delta (PPARd) signaling pathway (AID 743215; active = well fitted inhibition curve with a large enough effect in the signal ratio in the repeat runs, not every such curve was filed as active; the % refers to the signal ratio;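 also: cells stimulated with agonist L165041 at 300 nM final during compound exposure; series mostly up to about 62 µM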). A digest of the protocol: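 HEK293H GeneBLAzer PPARd UAS-bla reporter cells; cpd + L165041 300 nM final, 17 h 37 C; LiveBLAzer B/G FRET substrate 2 h RT; fluorescence intensity read-out. Antagonist mode.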
In general terms: Quantitative high-throughput screening tests each substance at several concentrations.

The nature of experiment [4]: qHTS assay to identify small molecule agonists of the farnesoid-X-receptor (FXR) signaling pathway - cell viability counter screen (AID 743218). Also: nearly all actives have a fitted effect of over 45% in size. Also: potency is read from the fitted curve at half-maximal effect. A digest of the protocol: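 Luminescence from CellTiter-Glo, read after 30 min at RT, reports viability of GeneBLAzer FXR-UAS-bla HEK 293T cells treated 16 h with compounds in the wells used for the beta-lactamase reporter.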

A short description of experiment [5]: qHTS assay to identify small molecule antagonists of the farnesoid-X-receptor (FXR) signaling pathway - cell viability counter screen (AID 743221; active = well fitted cell-killing curve with a large enough effect in the repeat runs, not every such curve was filed as active; also: nearly all actives have a fitted effect of over 50% in size; also: potency is read from the fitted curve at half-maximal effect). A digest of the protocol:
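FXR-UAS-bla HEK 293T cells were treated with test compounds plus chenodeoxycholic acid (50 uM final) for 16 h at 37 C. Cell viability in the same wells was then read as CellTiter-Glo luminescence after 30 min at room temperature.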

Experiment [6] has as its target Vitamin D3 receptor (Homo sapiens) (UniProt P11473). Kind of experiment: qHTS assay to identify small molecule agonists of the vitamin D receptor (VDR) signaling pathway (AID 743222; calls by dose curve). A digest of the protocol:
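Beta-lactamase reporter readout (LiveBLAzer B/G FRET, 2 h RT) in VDR-bla cells after 16 h compound treatment at 37C, 5% CO2; cells pre-incubated 4 h before pin transfer of DMSO solutions.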

Experiment [7] can be described thus: qHTS assay to identify small molecule agonists of the vitamin D receptor (VDR) signaling pathway - cell viability counter screen (AID 743224). Also: nearly all actives have a fitted effect of over 50% in size. Also: potency is read from the fitted curve at half-maximal effect. A digest of the protocol:
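Cytotoxicity counter screen: VDR-bla cells, 16 h compound exposure at 37C, 5% CO2; CellTiter-Glo luminescence, 30 min RT, same wells as bla read.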

Experiment [8] in a line: qHTS assay to identify small molecule antagonists of the vitamin D receptor (VDR) signaling pathway - cell viability counter screen (AID 743225). Also: nearly all actives have a fitted effect of over 50% in size. Also: potency is read from the fitted curve at half-maximal effect. A digest of the protocol:
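VDR-bla HEK 293T cells, 4 h pre-incubation at 37C, then compound plus 1-alpha,25-dihydroxyvitamin D3 (3 nM final) for 16 h. After the beta-lactamase FRET read, CellTiter-Glo was added to the same wells; luminescence after 30 min at room temperature.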

A short description of experiment [9]: qHTS assay to identify small molecule agonists of the NFkB signaling pathway - cell viability counter screen (AID 1159515; calls by dose curve; also: nearly all actives have a fitted effect of over 55% in size; also: potency is read from the fitted curve at half-maximal effect). A digest of the protocol: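 ME-180 NFkB-bla cells, 2,000/well; overnight attach; compound 5 hr, 37 C/5% CO2; LiveBLAzer substrate 1.5 hr RT; then CellTiter-Glo in same wells, 30 min RT, luminescence read.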
The nature of experiment [10]: qHTS assay to identify small molecule agonists of the endoplasmic reticulum stress response signaling pathway (AID 1159516; active = well fitted activation curve with a large enough effect in the signal ratio in the repeat runs, not every such curve was filed as active; the % refers to the signal ratio). A digest of the protocol:
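HeLa ESRE-bla reporter line; cpd 5 h, 37 C/5% CO2; LiveBLAzer B/G FRET substrate 2 h RT; ex 405, em 460/530 nm.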

Experiment [11] is described as follows: qHTS assay to identify small molecule agonists of the endoplasmic reticulum stress response signaling pathway - cell viability counter screen (AID 1159517; calls by dose curve; also: nearly all actives have a fitted effect of over 50% in size; also: potency is read from the fitted curve at half-maximal effect). A digest of the protocol:
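Steps: seed 1,500 ESRE-bla HeLa cells per well; incubate overnight at 37 C, 5% CO2; add compounds in DMSO for 5 hr; run FRET substrate 2 hr RT; add CellTiter-Glo, wait 30 min, read luminescence.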

Experiment [12] in a line: qHTS assay to identify small molecule antagonists of the retinoid-related orphan receptor gamma (ROR-gamma) signaling pathway - cell viability counter screen (AID 1159520). Also: nearly all actives have a fitted effect of over 50% in size. Also: potency is read from the fitted curve at half-maximal effect. A digest of the protocol:
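Tet-on ROR gamma CHO cells were given compounds for 2 hr, then doxycycline hyclate at 1 uM final, and incubated 16 hr at 37 C. Viability was measured as ATP content by CellTiter-Glo luminescence.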

Experiment [13] addresses Nuclear receptor ROR-gamma (Homo sapiens) (UniProt P51449). Briefly: qHTS assay to identify small molecule antagonists of the retinoid-related orphan receptor gamma (ROR-gamma) signaling pathway (AID 1159521; also: nearly all actives have a fitted effect of over 50% in size; also: potency is read from the fitted curve at half-maximal effect). A digest of the protocol: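 Tet-on RORγ CHO cells carrying a ROR response element–luciferase reporter were pretreated with compounds for 2 h, then induced with 1 uM (final) doxycycline hyclate for 16 h at 37 C. Antagonism was read as decreased ONE-Glo luminescence.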

The nature of experiment [14]: qHTS assay to identify small molecule agonists of the AP-1 signaling pathway - cell viability counter screen (AID 1159525; calls by dose curve; also: nearly all actives have a fitted effect of over 55% in size; also: potency is read from the fitted curve at half-maximal effect). A digest of the protocol:
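Same-well cytotoxicity counter screen of the Tox21 10K library in ME-180 cells. The readout is ATP-dependent luminescence after 5 h compound treatment. Data are normalised to DMSO and tetra n-octyl ammonium bromide controls.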

Experiment [15] is described as follows: qHTS assay to identify small molecule agonists of the AP-1 signaling pathway (AID 1159526; calls by dose curve).
Experiment [16] has as its target Retinoic acid receptor RXR-alpha (Homo sapiens) (UniProt P19793). Kind of experiment: qHTS assay to identify small molecule agonists of the RXR signaling pathway (AID 1159527; calls by dose curve; also: nearly all actives have a fitted effect of over 35% in size). A digest of the protocol: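 GeneBLAzer RXR-alpha-UAS-bla HEK 293T cells in medium with 2% charcoal-stripped FBS, pre-incubated 5 hr at 37 C, then exposed to compounds 16 hr. Beta-lactamase reporter read by FRET substrate, 2 hr room temperature, 460/530 nm emission.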

A short description of experiment [17]: qHTS assay to identify small molecule agonists of the peroxisome proliferator-activated receptor delta (PPARd) signaling pathway - cell viability counter screen (AID 743211). Also: nearly all actives have a fitted effect of over 55% in size. Also: potency is read from the fitted curve at half-maximal effect. A digest of the protocol:
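PPARd-bla HEK293H cells (UAS-beta-lactamase reporter) were treated with compounds for 17 h at 37 C. Viability was then read in the same wells by CellTiter-Glo luminescence after 30 min at room temperature.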

In experiment [18] the target is Vitamin D3 receptor (Homo sapiens) (UniProt P11473). Kind of experiment: qHTS assay to identify small molecule antagonists of the vitamin D receptor (VDR) signaling pathway (AID 743223; active = well fitted inhibition curve with a large enough effect in the signal ratio in the repeat runs, not every such curve was filed as active; the % refers to the signal ratio). A digest of the protocol:
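VDR-bla cells were plated, incubated 4 h at 37C, then given compound and 1alpha,25-dihydroxyvitamin D3 (3 nM final). After 16 h at 37C, LiveBLAzer B/G FRET substrate was added for 2 h at room temperature and fluorescence read.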

The target in experiment [19] is Bile acid receptor (Homo sapiens) (UniProt Q96RI1). Briefly: qHTS assay to identify small molecule antagonists of the farnesoid-X-receptor (FXR) signaling pathway (AID 743217; active = well fitted inhibition curve with a large enough effect in the signal ratio in the repeat runs, not every such curve was filed as active; the % refers to the signal ratio). A digest of the protocol: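 Read-out: beta-lactamase FRET fluorescence (LiveBLAzer B/G substrate, 2 h, room temperature) in GeneBLAzer FXR-UAS-bla HEK 293T cells. Compounds were co-dosed with 50 uM chenodeoxycholic acid (final) and incubated 16 h at 37 °C.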

Experiment [20] shares this target. Kind of experiment: qHTS assay to identify small molecule agonists of the farnesoid-X-receptor (FXR) signaling pathway (AID 743220; active = well fitted activation curve with a large enough effect in the signal ratio in the repeat runs, not every such curve was filed as active; the % refers to the signal ratio). A digest of the protocol:
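FXR-UAS-bla HEK 293T cells carrying a UAS-driven beta-lactamase reporter were plated for 5 h at 37C/5% CO2, then exposed to DMSO-dissolved Tox21 10K compounds for 16 h at 37C. A LiveBLAzer B/G FRET substrate was loaded for 2 h at room temperature before fluorescence reading.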

This passage reports outcome and Potency results from PubChem BioAssay (Tox21).

Molecules are shown by their SMILES. Records with an inconclusive call do not appear. Some compounds were tested as several samples or in several runs, with calls that do not always agree. Activity calls are given as the source filed them. Unless noted, calls follow the shape of the dose curve; as a rule, active = well fitted curve in the direction sought with a large enough effect in the repeat runs; inconclusive = weak or mixed curves; inactive = no such curve, though single readings can be large; an effect the other way counts as inactive or inconclusive.

Chain of Retinoic acid receptor RXR-alpha (Homo sapiens) (P19793 whole entry, looked up): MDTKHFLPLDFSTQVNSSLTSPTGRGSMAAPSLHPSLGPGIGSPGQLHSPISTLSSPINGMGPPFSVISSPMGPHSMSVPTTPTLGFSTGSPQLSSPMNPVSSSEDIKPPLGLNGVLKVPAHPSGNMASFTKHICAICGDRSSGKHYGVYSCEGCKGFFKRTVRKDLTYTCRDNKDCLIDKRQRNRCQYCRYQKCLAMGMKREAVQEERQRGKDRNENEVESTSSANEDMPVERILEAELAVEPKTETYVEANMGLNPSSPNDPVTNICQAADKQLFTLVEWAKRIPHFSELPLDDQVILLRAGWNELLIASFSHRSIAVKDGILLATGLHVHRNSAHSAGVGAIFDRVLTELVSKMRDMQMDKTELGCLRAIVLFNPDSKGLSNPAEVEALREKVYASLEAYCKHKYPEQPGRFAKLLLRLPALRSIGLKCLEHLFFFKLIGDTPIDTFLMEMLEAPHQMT
Chain of Vitamin D3 receptor (Homo sapiens) (P11473 whole entry, looked up): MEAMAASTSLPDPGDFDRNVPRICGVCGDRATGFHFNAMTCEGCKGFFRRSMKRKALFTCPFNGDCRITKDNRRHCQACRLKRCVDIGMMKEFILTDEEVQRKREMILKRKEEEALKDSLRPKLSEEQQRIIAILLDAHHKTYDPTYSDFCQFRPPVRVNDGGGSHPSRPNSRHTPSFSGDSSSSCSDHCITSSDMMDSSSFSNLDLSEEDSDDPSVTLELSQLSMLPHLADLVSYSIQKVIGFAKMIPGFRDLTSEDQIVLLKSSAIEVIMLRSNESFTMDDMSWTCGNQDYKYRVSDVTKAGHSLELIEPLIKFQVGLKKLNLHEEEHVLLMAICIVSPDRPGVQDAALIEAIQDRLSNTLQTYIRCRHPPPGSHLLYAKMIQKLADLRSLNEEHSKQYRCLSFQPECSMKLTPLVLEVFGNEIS
Chain of Bile acid receptor (Homo sapiens) (Q96RI1 whole entry, looked up): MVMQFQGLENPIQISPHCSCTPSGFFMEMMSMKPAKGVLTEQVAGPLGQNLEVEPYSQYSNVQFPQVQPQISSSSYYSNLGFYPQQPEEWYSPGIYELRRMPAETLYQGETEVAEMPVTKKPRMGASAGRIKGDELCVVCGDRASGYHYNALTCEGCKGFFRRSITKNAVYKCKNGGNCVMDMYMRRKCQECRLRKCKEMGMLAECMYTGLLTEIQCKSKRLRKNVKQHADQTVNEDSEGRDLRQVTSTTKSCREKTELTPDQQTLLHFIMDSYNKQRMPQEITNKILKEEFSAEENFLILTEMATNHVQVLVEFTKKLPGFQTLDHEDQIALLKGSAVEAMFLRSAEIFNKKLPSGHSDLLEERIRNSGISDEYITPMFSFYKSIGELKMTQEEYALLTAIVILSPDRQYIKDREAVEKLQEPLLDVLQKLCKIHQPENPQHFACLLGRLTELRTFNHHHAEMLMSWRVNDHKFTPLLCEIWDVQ
Chain of Peroxisome proliferator-activated receptor delta (Homo sapiens) (Q03181 whole entry, looked up): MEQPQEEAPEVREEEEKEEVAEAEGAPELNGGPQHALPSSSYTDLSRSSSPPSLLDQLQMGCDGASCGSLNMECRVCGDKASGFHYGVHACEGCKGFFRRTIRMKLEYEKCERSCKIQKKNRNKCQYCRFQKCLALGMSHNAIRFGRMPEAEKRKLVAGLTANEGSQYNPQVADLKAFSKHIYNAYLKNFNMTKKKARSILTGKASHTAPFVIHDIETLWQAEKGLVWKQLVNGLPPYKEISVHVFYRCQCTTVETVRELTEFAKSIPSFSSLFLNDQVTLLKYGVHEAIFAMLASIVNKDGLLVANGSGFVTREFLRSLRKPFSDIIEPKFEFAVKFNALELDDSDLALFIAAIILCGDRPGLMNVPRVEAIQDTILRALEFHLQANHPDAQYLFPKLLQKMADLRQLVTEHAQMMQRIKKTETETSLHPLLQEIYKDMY

Turning to `Cc1ccc2c(C)cccc2c1`, the compound was classed as inactive in experiment [1] and in experiment [6]. Further, the Potency entry in experiment [2], in [3], in experiment [4], in experiment [5], in [7] and in experiment [8] was “inactive” throughout. The Potency result in experiment [9], in experiment [10], in experiment [11], in experiment [12], in [13] and in experiment [14] was “inactive” throughout. Further, the Potency entry in experiment [15] and in experiment [16] was “inactive” each time.

Regarding `COC(=O)Cc1ccccc1`, the result in experiment [1] and in [6] was inactive. Moreover, the Potency entry in experiment [2], in experiment [4], in experiment [5], in experiment [7], in experiment [9] and in [10] was “inactive” throughout. Besides, the Potency entry in [11], in [12], in [13], in [14] and in experiment [15] was “inactive” each time.

Regarding `N#CC1(N=NC2(C#N)CCCCC2)CCCCC1`, the Potency result in experiment [17], in experiment [2], in experiment [4], in [18], in experiment [7] and in experiment [8] was “inactive” each time. Also, the Potency result in experiment [9], in experiment [10], in [11], in experiment [12], in experiment [13] and in [15] was “inactive” each time. For the same compound, the Potency result in [16] was “inactive”.

Consider `C=CCc1ccccc1O`, for which the Potency entry in experiment [2], in experiment [3], in experiment [19], in experiment [4], in [5] and in [18] was “inactive” in each case. For the same compound, the Potency entry in [7], in [8], in [9], in experiment [10], in [11] and in experiment [12] was “inactive” throughout. For the same compound, the Potency result in experiment [13], in experiment [14], in [15] and in experiment [16] was “inactive” in each case. In addition, the outcome in experiment [20] and in experiment [6] was inactive.

In the case of `O=C(O)c1ccc(=O)[nH]c1`, the Potency result in [2], in experiment [4], in experiment [5], in [18], in [7] and in [8] was “inactive” in each case. Moreover, the Potency entry in [9], in experiment [10], in [11], in experiment [12], in experiment [13] and in [14] was “inactive” throughout. Also, the Potency result in experiment [15] and in experiment [16] was “inactive” throughout.

Consider `CC(C)(C)CC(C)(C)c1ccc(O)cc1`, for which the Potency in [17] is 34.7 µM (active); in experiment [2] it was 27.5 µM (active); in experiment [4], 54.8 µM (active) and inactive; in experiment [5] it was 49 µM (active); in experiment [7] it was 15.5 µM (active) and inactive; in experiment [8], 17.4 µM (active). Further, the Potency in experiment [9] was 21.9 µM (active); in experiment [11], 21.9 µM (active); in experiment [12], 27.3 µM (active); in experiment [13] it was 54.5 µM (active) and inactive; in experiment [14], 17.4 µM (active). Moreover, the compound was called inactive in experiment [1], in experiment [20] and in experiment [6]. For the same compound, the Potency result in experiment [3] and in experiment [10] was “inactive” throughout.

As for `CCC(=O)O[C@@H]1C=C2CCC3C(CCC4(C)C3CC[C@@H]4OC(=O)CC)C2CC1` (stereo not given in full), the call in [1] and in experiment [6] was inactive. The Potency entry in experiment [2], in experiment [4], in experiment [7], in experiment [8], in experiment [9] and in [10] was “inactive” each time. The Potency entry in experiment [11], in experiment [12], in [13], in experiment [14], in experiment [15] and in [16] was “inactive” in each case.

For `CCC1(CCC(C)C)C(=O)NC(=O)NC1=O`, the result in experiment [1] and in experiment [20] was inactive. The Potency result in experiment [2], in experiment [3], in experiment [7], in experiment [8], in experiment [9] and in [10] was “inactive” each time. In addition, the Potency result in experiment [11], in [12], in [13], in experiment [14], in experiment [15] and in [16] was “inactive” in each case.

In the case of `CCOP(=O)(O)C(N)=O`, the compound was called inactive in [1], in experiment [20] and in experiment [6]. Moreover, the Potency result in experiment [2], in [3], in [19], in experiment [4], in experiment [5] and in experiment [18] was “inactive” each time. For the same compound, the Potency result in experiment [7], in experiment [9], in experiment [10], in [11], in [12] and in experiment [13] was “inactive” each time. In addition, the Potency result in experiment [15] and in experiment [16] was “inactive” each time.
